Laboratory results published in PubChem BioAssay (NCATS).
Inconclusive results are not listed. The source made the active and inactive calls. Unless noted, the call rests on the fitted dose curve; in most records, active means well fitted curve in the direction sought with a large enough effect; inconclusive means small, poorly fitted or top-dose-only effect, or another doubt; inactive means no such curve, though single readings can be large; an effect the other way counts as inactive or inconclusive.

How the values were obtained:
[1] = target: Phospholipid hydroperoxide glutathione peroxidase GPX4 (Homo sapiens) (UniProt P36969); experiment: Primary qHTS Assay for Inhibitors of Recombinant Selenoprotein Glutathione Peroxidase 4 (GPX4) (AID 1845192); further: series mostly up to about 50 µM; on the % scale 0 is the no-effect control and ±100 the full control effect; nearly all actives have a fitted effect of over 65% in size
Method in brief: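 GR-coupled readout: 100 nM GR, 1 mM GSH, 0.5 mM NADPH; NADPH fluorescence (ex 340/em 450 nm) read at t=0 and after 15 min RT. GPX4 200 nM, preincubated 30 min with compound; substrate 0.5 mM CHP.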

[2] = target: Luciferin 4-monooxygenase (Photinus pyralis) (UniProt P08659); experiment: Primary firefly luciferase (FLuc) qHTS assay for identification of artifact compounds. (AID 1845220); further: nearly all actives have a fitted effect of over 60% in size
Method in brief: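 In this counter-screen for luciferase artifacts, test compounds met substrate (10 uM each luciferin and ATP) before 10 nM enzyme started the reaction. Light output was measured 5 min later.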

[3] = Primary fluorescence-based thiol-reactive (MSTI) qHTS assay for identification of artifact compounds. (AID 1845221); further: nearly all actives have a fitted effect of over 65% in size; further: potency means the concentration at half of the fitted maximal effect
Method in brief: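 First, 4 uM MSTI in 2% DMSO/PBS pH 7.4 was dispensed; next, compounds were added; then plates sat 1 h at room temperature without light. Finally, emission at 598 nm was recorded.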

[4] = tested on: Nanoluciferase (engineered Oplophorus gracilirostris luciferase); experiment: Primary Nanoluciferase (NLuc) qHTS assay for identification of artifact compounds. (AID 1845222);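 further: NLuc secreted into diluted conditioned medium of S16 cells; series mostly up to about 54 µM; 0% = DMSO and -100% = no enzyme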
Method in brief: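 Using secreted nanoluciferase in S16 culture medium (0.22 um filtered, 1:55 dilution), compounds were preincubated 15 min at RT. Signal was generated with Nano-Glo reagent (1:100) over 5 min.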

[5] = Primary redox qHTS assay for identification of artifact compounds. (AID 1845223);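 further: 0% = DMSO and 100% = reference compound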
Method in brief: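 Amplex Red (25 uM) and HRP (250 mU/mL) in HBSS, with compounds for 15 min, then 250 uM DTT for 30 min, room temperature, dark. Fluorescence 525/598 nm read; normalized to DMSO and 10 uM DA3003; Hill fit.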

[6] = qHTS drug screen for cell cycle checkpoint inhibitors in PARPi-resistant BRCA-mutant ovarian cancer cell lines. (AID 1963452; calls by dose curve); details: PEO1/OlaR viability, CellTiter-Glo luminescence, 96 h, stronger effect = lower value
Method in brief: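 PEO1, PEO4 and PEO1/OlaR ovarian cancer cells, 600 per well, exposed 96 h at 37C to a dilution series. Viability read by CellTiter-Glo luminescence, normalized to DMSO and empty wells; activity summarized as Z-AUC.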

Phospholipid hydroperoxide glutathione peroxidase GPX4 (Homo sapiens), sequence (P36969 whole entry, looked up): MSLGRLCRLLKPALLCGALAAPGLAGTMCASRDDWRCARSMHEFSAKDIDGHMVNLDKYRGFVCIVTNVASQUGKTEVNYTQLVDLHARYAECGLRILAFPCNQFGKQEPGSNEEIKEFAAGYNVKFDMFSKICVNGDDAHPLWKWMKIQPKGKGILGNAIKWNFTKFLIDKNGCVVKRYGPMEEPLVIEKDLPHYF

CC(C)(F)C[C@@H](N[C@@H](c1ccc(-c2ccc(S(C)(=O)=O)cc2)cc1)C(F)(F)F)C(=O)NC1(C#N)CC1
inactive: Potency [1] | Potency [2] | Potency [3] | Potency [4] | Potency [5]

Cc1c(CN2CCN(C(=O)C(C)O)CC2)sc2c(N3CCOCC3)nc(-c3cnc(N)nc3)nc12 (stereo not given)
inactive: Potency [1] | Potency [2] | Potency [3] | Potency [4] | Potency [5]

COC(C(=O)N1Cc2[nH]nc(NC(=O)c3ccc(N4CCN(C)CC4)cc3)c2C1)c1ccccc1 (stereo not given)
inactive: Potency [1] | Potency [2] | Potency [3] | Potency [4] | Potency [5]

CC(Nc1ncnc2nc[nH]c12)c1cc2cccc(Cl)c2c(=O)n1-c1ccccc1 (stereo not given)
inactive: Potency [1] | Potency [2] | Potency [3] | Potency [4] | Potency [5]

OCC1OC(Oc2cc(O)cc(/C=C/c3ccc(O)cc3)c2)C(O)C(O)C1O (stereo not given)
inactive: Potency [1] | Potency [2] | Potency [4] | Potency [5]
active: Potency [3] 2930 nM

NC(=O)C(CCC(F)(F)F)N(Cc1ccc(-c2ncon2)cc1F)S(=O)(=O)c1ccc(Cl)cc1 (stereo not given)
inactive: Potency [1] | Potency [2] | Potency [3] | Potency [4] | Potency [5]

CCc1cnn2c(NCc3ccc[n+]([O-])c3)cc(N3CCCCC3CCO)nc12 (stereo not given)
inactive: Potency [1] | Potency [2] | Potency [4]

Cc1cc(Nc2ccc(NC(=O)c3ccc(Nc4ccnc5ccccc45)cc3)cc2)nc(N)n1
inactive: Potency [1] | Potency [2] | Potency [4] | Potency [5]

Cc1ccc(S(=O)(=O)Cc2nc(-c3ccc(C(=O)NCc4cccnc4)cc3)oc2C)cc1
inactive: Potency [2] | Potency [3] | Potency [4] | Potency [5] | Z-AUC [6] -1.97
-3.12: Z-AUC ([6]; measured here: PEO1 parental Z-AUC)
-2.76: Z-AUC ([6]; measured here: PEO4 Z-AUC)

CCC1=CC2CN(C1)Cc1c([nH]c3ccccc13)[C@@](C(=O)OC)(c1cc3c(cc1OC)N(C)[C@H]1[C@@](O)(C(=O)OC)[C@H](OC(C)=O)[C@]4(CC)C=CCN5CC[C@]31[C@@H]54)C2 (stereo not given in full)
inactive: Potency [1] | Potency [2] | Potency [4]

CCC1C(=O)N(C)c2cnc(Nc3ccc(C(=O)NC4CCC(N5CCN(CC6CC6)CC5)CC4)cc3OC)nc2N1C(C)C (stereo not given)
inactive: Potency [1] | Potency [2] | Potency [4]

COc1ccc2cc(C(C)C(=O)Oc3ccc(C(N)=S)cc3)ccc2c1 (stereo not given)
inactive: Potency [2] | Potency [3] | Potency [4] | Potency [5]

Cc1ccc(NC(=O)c2ccc(CN3CC[C@H](N(C)C)C3)c(C(F)(F)F)c2)cc1Nc1nccc(-c2cncnc2)n1
inactive: Potency [1] | Potency [2] | Potency [4] | Potency [5]

CN(CCc1ccc(Nc2ncc(-c3cccnc3)s2)cc1)Cc1ccccc1
inactive: Potency [1] | Potency [2] | Potency [4]

CC(C)C(N)C(=O)OCCOCn1cnc2c(=O)[nH]c(N)nc21 (stereo not given)
inactive: Potency [1] | Potency [3] | Potency [4] | Potency [5]
